# Source: PubChem BioAssay AID686979 (National Center for Advancing Translational Sciences (NCATS), 2013)
# Out of some 420,000 compounds screened, about 50,000 (12%) were called active. Inconclusive results (about 26%) are left out. Many of the other results were omitted from the sample, so actives are more common in it than they were. Unmarked numbers belong to inactive results. The call rests on the fitted dose curve; in most records, active means well fitted inhibition curve with a large enough effect; inconclusive means small, poorly fitted or top-dose-only effect; inactive means flat fitted curve, though single readings scatter.
# Experiment: qHTS for Inhibitors of human tyrosyl-DNA phosphodiesterase 1 (TDP1): qHTS in cells in presence of CPT; further: nearly all actives have a fitted effect of over 55% in size
# Conditions: chicken DT40 Tdp1-/-;hTDP1 cells + 20 nM CPT, ATP luminescence, 48 h; series mostly up to 46.2 µM; activity change, negative = growth inhibition: at the top concentration
# Method in brief: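 Chicken DT40 Tdp1-/- cells stably complemented with human TDP1 were seeded at 400 cells/well in medium containing 20 nM camptothecin, exposed to pin-transferred compounds, and grown at 37 °C for at least 48 hr. Viability was read as ATP luminescence.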
# On the % scale 0 is the no-effect control and ±100 the full control effect; potency means the concentration at half of the fitted maximal effect.
SMILES,"activity change, negative = growth inhibition [%]",Potency
CC1=C(C(=O)OC2CCCCC2)C(c2ccccc2F)NC(=O)N1 (configuration not stated),-0.323,
CCN(CC)c1ccc(NC(=O)Cn2nc3c(cc2=O)CCCC3)c(C)c1,-21.6,
Cc1nnsc1C(=O)Nc1cccc(Cl)c1C,10.8,
CC(=O)Oc1cc2c(C(=O)NCCN3CCOCC3)c(C)oc2c2ccccc12,,18.4 µM (active)
Cc1nn(C)cc1S(=O)(=O)N1CCN(c2ccc(F)cc2)CC1,-1.16,
Cc1ccc(S(=O)(=O)NC[C@H]2O[C@@H](n3cnc4c(N)ncnc43)[C@H](O)[C@@H]2O)s1,0.238,
COc1ccc(/C=C(\C#N)C(=O)OCC(=O)N(C)C2CCS(=O)(=O)C2)cc1 (configuration not stated),19.1,
O=C(NNc1c2ccccc2nc2ccccc12)c1cc2ccccc2cc1O,,23.1 µM (active)
CSc1ccc(CNC(=O)c2ccc(NC(=O)C3=CSCCO3)cc2)cc1,-10.5,
O=C(Cn1cnc2c(oc3ccccc32)c1=O)Nc1ccc(OC(F)(F)F)cc1,-14.7,
O=C(CSc1nnc(N2CCOCC2)n1-c1cccc(F)c1)N1CCN(c2ccccn2)CC1,1.76,
Nc1cc(=O)c2[nH]cnc2[nH]1,1.53,
COc1cc(OC)cc(C(=O)NC(C(=O)N2CCC2)C(C)C)c1 (configuration not stated),-15.4,
COc1ccccc1/C=N/N1CCN(Cc2ccccc2Cl)CC1,11.4,
COc1ccc(C)cc1S(=O)(=O)Nc1cccc(Cl)c1Cl,-10.9,
CCC(CC)c1nnc(NC(=O)C2=COCCO2)s1,11.4,
COc1ccc2c(c1)N(C)/C(=C1/SC(=S)N(NC(C)=O)C1=O)S2,-12.3,
Cc1oc2ccc(O)c(CN3CCCCC3)c2c1C(=O)Nc1cccc(C(F)(F)F)c1,,11.6 µM (active)
O=C(O)C(c1ccccc1)N1C(=O)/C(=C\c2ccc(-c3cccc(Cl)c3)o2)SC1=S (configuration not stated),-2.25,
CC1(c2ccc3ccccc3c2)NC(=O)N(CC(N)=O)C1=O (configuration not stated),2.31,
Cc1cccc(-c2ncc(CN3CCC(CO)(CCCc4ccccc4)CC3)cn2)c1,,23.1 µM (active)
C=CC(=O)Nc1ccc(Nc2ccnc(Nc3ccc(N4CCN(C)CC4)cc3)n2)cc1,,9.2 µM (active)
CCOc1ccccc1NC(=O)CCc1nnc2ccc(NCc3ccco3)nn12,-5.44,
CN(Cc1ccc(F)cc1Cl)S(=O)(=O)c1cccs1,-6.15,

SMILES,"activity change, negative = growth inhibition [%]",Potency
CC(C)[C@H](NC(=O)OCc1ccccc1)C(=O)OCc1ccccc1,5.67,
CCN(CC)CC(=O)c1c[nH]c2ccc(OC)cc12,5.15,
Cc1nc(Nc2ccccc2F)c2nnn(Cc3ccccc3Cl)c2n1,-15.9,
COC(=O)c1sc(N2CCN(Cc3ccccc3)CC2)nc1N,,inactive
Cc1ccc(S(=O)(=O)NCCC(=O)NCc2ccc(Cl)cc2)cc1C,-13.5,
COc1ccccc1Cn1c(=S)[nH]c2cc(C(=O)N3CCN(C)CC3)ccc2c1=O,-23.2,
COCCNc1cc(NCCOC)c([N+](=O)[O-])cc1[N+](=O)[O-],11.4,
CCn1c(COc2c(C)cccc2C)nnc1SCc1nc2ccccc2c(=O)[nH]1,-29.2,
CCCC12CN3CC(C)(CN(C1)C3c1ccccc1Cl)C2=O (configuration not stated),-3.88,
CCOC(=O)N1CCC(NC(=O)c2cnn(-c3cccc(C)c3)c2C2CCN(C(=O)OC(C)(C)C)CC2)CC1,,23.1 µM (active)
Cc1cccc(NC(=O)CSc2nc3c(c(=O)[nH]2)CCC3)c1C,4.77,
COc1ccccc1N1CCC(N2CCN(CC(C)(C)C)C(CCO)C2)CC1 (configuration not stated),-28.9,
Cc1ccc(N2C(=O)C(Cc3ccccc3)NC2=S)cc1 (configuration not stated),-29.4,
Cc1csc(NC(=O)NC2(C(F)(F)F)Oc3ccccc3O2)n1,,20.6 µM (active)
c1ccc2c(NC3C4CC5CC(C4)CC3C5)nc(N3CCOCC3)nc2c1 (configuration not stated),,10.3 µM (active)
NS(=O)(=O)c1ccc(CNC(=O)c2cccc(Oc3ccccc3)c2)cc1,-12.6,
CCOC(=O)c1ccc(NC(=O)CCS(=O)(=O)c2ccc(C)cc2)cc1,,18.4 µM (active)
Cc1cc(C)n2nc(C(=O)OC(C)C(=O)c3cc(C)c(C)cc3C)nc2n1 (configuration not stated),9.74,
Cc1c(C(=O)OCC(=O)N2CCCC2=O)oc2ccccc12,14.4,
CC(C)(C)NC(=O)COC(=O)c1cc(Br)ccc1Cl,4.4,
COC(=O)C1CCN(C(=O)NC2CC(=O)N(c3ccc4c(c3)OCCO4)C2)CC1 (configuration not stated),1.67,
CC(=O)Oc1c2c(c3c(c1CC=C(C)C)O[C@@]14C(=CC5CC1C(C)(C)OC4(C/C=C(\C)C(=O)O)C5=O)C3=O)OC(C)(CCC=C(C)C)C=C2 (some centres not stated),,2.91 µM (active)
O=c1c2cc([N+](=O)[O-])ccc2nc2n1CCC2,5.4,
